Screens as filed in PubChem BioAssay.
KDM5B inh: Primary screen for KDM5B Histone Demethylases FDH-coupled qHTS; Lysine-specific demethylase 5B (Homo sapiens), Q9UGL1; 220,000 tested, 2.6% active; Potency, µM (doses to about 57.7 µM), actives largely listed as inhibitors; KDM5B demethylase, FDH-coupled NADH fluorescence (FDH is formaldehyde dehydrogenase); AID 1347165, 2019; also: potency is read from the fitted curve at half-maximal effect; 0% is about no effect; nearly all actives have a fitted effect of over 70% in size
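Here, H3K4me3 peptide (12.5 µM in substrate mix) is demethylated by KDM5BΔAP, 200 nM final, after 10 min compound exposure. Formaldehyde product is coupled through FDH (0.25 U/mL in mix) to NADH fluorescence; 30-min ΔRFU feeds dose-response curves.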
HEK293 viab: GF-AFC viability counterscreen for inhibitors of alpha-synuclein gene (SNCA) expression; HEK-293-SNCA-luc viability, GF-AFC fluorescence, 24 h; AID 1671193, 2021; Potency, µM (highest dose often 57.1 µM), without a hit: at the top dose activity change, negative = cytotoxicity, usual class: cytotoxic; 150,000 tested, 0.12% active;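 also: potency is read from the fitted curve at half-maximal effect; 0% = DMSO-treated cells and -100% = medium-only wells without cells; nearly all actives have a fitted effect of over 30% in size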
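Cytotoxicity counterscreen: after 24 h compound treatment of genome-edited SNCA-luciferase HEK-293 cells, live-cell protease substrate GF-AFC read by fluorescence after 30 min; activity scaled between DMSO (0%) and medium-only (-100%), curves Hill-fitted.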
SNCA expr inhib: Primary qHTS assay for inhibitors of alpha-synuclein gene (SNCA) expression. HEK-293 SNCA-luciferase knock-in, luminescence, 24 h. Potency, µM (doses to about 57.2 µM), inactives show at the highest dose activity change, negative = inhibition, hits mostly inhibitors. 140,000 tested, 0.17% active. AID 1671194, 2021;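 also: potency is read from the fitted curve at half-maximal effect; plate controls were DMSO cells for no effect and cell-free wells for full effect; nearly all actives have a fitted effect of over 45% in size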
IP6K1 inhibitor: Primary qHTS assay for small molecule inhibitors of Inositol hexaphosphate kinase 1 (IP6K1); Inositol hexakisphosphate kinase 1 (Homo sapiens), Q92551; IP6K1 kinase, ADP-Glo luminescence, 2 h; stronger effect = lower value; activity change, % (series mostly up to about 58 µM); 140,000 tested, 0.81% active; in the data active = activity change below about -25%; also: % is scaled to controls: 0 for no effect and ±100 for the full control effect
Target sequence (Q92551 whole entry, looked up): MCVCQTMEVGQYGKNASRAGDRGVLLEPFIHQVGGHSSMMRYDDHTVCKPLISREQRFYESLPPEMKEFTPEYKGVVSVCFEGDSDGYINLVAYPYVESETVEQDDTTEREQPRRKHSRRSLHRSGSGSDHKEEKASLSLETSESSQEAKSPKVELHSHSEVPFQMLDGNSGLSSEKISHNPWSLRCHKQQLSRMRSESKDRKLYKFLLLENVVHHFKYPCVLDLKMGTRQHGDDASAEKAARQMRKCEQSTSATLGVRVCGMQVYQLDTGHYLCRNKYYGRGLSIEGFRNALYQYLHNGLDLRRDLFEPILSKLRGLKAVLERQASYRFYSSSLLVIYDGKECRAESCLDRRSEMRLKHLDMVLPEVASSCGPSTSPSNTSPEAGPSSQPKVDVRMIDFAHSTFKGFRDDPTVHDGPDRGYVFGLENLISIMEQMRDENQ
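ADP-Glo luminescence measures ADP made by human IP6K1 during a 2 h RT reaction with ATP/IP6 (mix at 1.3 mM/130 uM); top library doses 57.5 and 19.1 uM final.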
* hit, by the source's call; [ ] = remark or other dose. An excerpt weighted towards active compounds, which were near 2.8% of everything screened. Unless noted, calls follow the shape of the dose curve; as a rule, active = well fitted curve in the direction sought with a large enough effect; inconclusive = small, poorly fitted or top-dose-only effect, or another doubt; inactive = no such curve, though single readings can be large; an effect the other way counts as inactive or inconclusive.

Results for O=C(c1ccc(-c2ccc(N3CCCCC3)nc2)cc1)N1CCCC1 ?
KDM5B inh: 28µM*; HEK293 viab: -2%; SNCA expr inhib: 21%; IP6K1 inhibitor: -7

Results for O=C(NC1CC1)c1cc2cccnn2n1 ?
KDM5B inh: 32µM*; HEK293 viab: 4%[87.6 µM]; SNCA expr inhib: -11%[87.6 µM]; IP6K1 inhibitor: -1

Results for CN(C)Cc1ccc(-c2cc3c(ccn3Cc3ccncc3)c(N3CCOCC3)n2)cc1 ?
KDM5B inh: 40µM*; HEK293 viab: -22%[87.6 µM]; SNCA expr inhib: -9%[87.6 µM]; IP6K1 inhibitor: -12

How did COc1cccc(C(=O)N2CCCC3(C2)Nc2cccnc2NC3=NCc2ccccc2)c1 (configuration not stated) do in these assays?
KDM5B inh: 28µM*; HEK293 viab: -5%; SNCA expr inhib: 10%; IP6K1 inhibitor: -3

Results for O=C(c1ccc2cc[nH]c2c1)N1CCc2c(nc3cc(-c4ccccc4)[nH]n3c2=O)C1 ?
KDM5B inh: 28µM*; HEK293 viab: 3%; SNCA expr inhib: -5%; IP6K1 inhibitor: 10

What do the screens show for `O=C(NC1CC1)c1ccc2nnc(-c3cncc(Cl)c3)n2c1`?
HEK293 viab: 0%[87.6 µM]; SNCA expr inhib: -8%[87.6 µM]; IP6K1 inhibitor: 7

Results for COc1ccc(C(=O)Nc2nc(-c3ccc(Br)s3)ns2)cc1 ?
KDM5B inh: inactive

Results for c1ccc(-c2noc(-c3cncnc3NCc3ccc4c(c3)OCO4)n2)cc1 ?
KDM5B inh: 13µM*; HEK293 viab: 21%; SNCA expr inhib: 52%; IP6K1 inhibitor: -19

What do the screens show for `COc1ccccc1-c1ccnc(N[C@H]2CO[C@H]3[C@@H]2OC[C@@H]3NC(=O)c2ccc(C)cc2)n1`?
KDM5B inh: inconclusive; HEK293 viab: -3%; SNCA expr inhib: 5%; IP6K1 inhibitor: 0

Results for COc1ccc(-c2nccc3c(=O)cc(-c4cccnc4)oc23)cc1OC ?
KDM5B inh: inactive; HEK293 viab: -15%[87.6 µM]; SNCA expr inhib: 15%[87.6 µM]; IP6K1 inhibitor: -16

How did COc1ccc(C(=O)N[C@@H]2CN(c3ccccn3)C[C@H]2CN(C)C)c(OC)c1 do in these assays?
KDM5B inh: 28µM*; HEK293 viab: -15%; SNCA expr inhib: 1%; IP6K1 inhibitor: 23

Results for CC1=C(C(=O)OC(C)C)C(c2ccccc2F)N2C(CC(=O)N3CCCC3)=CSC2=N1 (configuration not stated) ?
KDM5B inh: inconclusive; HEK293 viab: -5%; SNCA expr inhib: -11%; IP6K1 inhibitor: -6

Results for COc1ccc(-c2nc(C)nc3c2CN(C(=O)c2ccccn2)CC3)cc1 ?
KDM5B inh: 16µM*; HEK293 viab: 3%; SNCA expr inhib: 6%; IP6K1 inhibitor: 0

How did COCCN(CCOC)Cc1cc(=O)oc2cc(C)c(O)cc12 do in these assays?
KDM5B inh: inactive

Results for C=C(C)CN1CCN(c2nc3c(c(=O)[nH]c(=O)n3C)n2Cc2ccc(Cl)cc2)CC1 ?
KDM5B inh: inactive

Results for CC(C)c1ccc(C(O)Cn2ccn3nc(-c4ccc(F)cc4)cc3c2=O)cc1 (configuration not stated) ?
KDM5B inh: 25µM*; HEK293 viab: 2%; SNCA expr inhib: 24%; IP6K1 inhibitor: 0

What do the screens show for `CC(C)NC(=O)N[C@H]1C[C@H]2C(=O)NC[C@@H](CCC(=O)N3CCN(c4ccccn4)CC3)N2C1`?
KDM5B inh: 25µM*; HEK293 viab: -3%; SNCA expr inhib: 2%; IP6K1 inhibitor: 1

Results for COc1cccc([S+](=O)([O-])NC[C@@H]2CC[C@H]3C[C@@H]2C3(C)C)c1 ?
KDM5B inh: inactive; HEK293 viab: inconclusive; SNCA expr inhib: 7.1µM*; IP6K1 inhibitor: 2

Results for Cc1noc2c(NCC3CCOCC3)cc(-c3ccc(F)cc3)nc12 ?
KDM5B inh: inconclusive; HEK293 viab: -2%[87.6 µM]; SNCA expr inhib: inconclusive; IP6K1 inhibitor: -16

How did CC(=O)Nc1ccc(CN2CCC[C@H]2c2nc(-c3ccnc(N4CCC(C(N)=O)CC4)c3)no2)cc1 do in these assays?
KDM5B inh: 32µM*; HEK293 viab: 4%; SNCA expr inhib: 15%; IP6K1 inhibitor: 13

What do the screens show for `O=C(NCc1nnc2c(-c3nc(C4CC4)no3)cccn12)c1cc(F)ccc1F`?
KDM5B inh: 28µM*; HEK293 viab: 10%; SNCA expr inhib: -6%; IP6K1 inhibitor: 17

Results for Nc1nc(C2CC(NC(=O)c3csc4c3CCCC4)C2)cc(=O)[nH]1 (configuration not stated) ?
KDM5B inh: inactive; HEK293 viab: 1%; SNCA expr inhib: 9%; IP6K1 inhibitor: 33

What do the screens show for `COc1ccc(/C=C/C(=O)NCc2ccc(C)cc2)cc1`?
KDM5B inh: inactive

Results for O=C(c1ccc2c(c1)OCO2)N1C[C@@H](CO)[C@H](c2nc(C3CC3)no2)C1 ?
KDM5B inh: inactive; HEK293 viab: -9%; SNCA expr inhib: -12%; IP6K1 inhibitor: -15

Results for CCNC(=O)N(C1CC1)C1CCOC2(CCN(C(=O)C3(c4ccccc4)CC3)CC2)C1 (configuration not stated) ?
KDM5B inh: inactive; HEK293 viab: 8%; SNCA expr inhib: 6%; IP6K1 inhibitor: -8

What do the screens show for `COc1cc(N2CCC(N(C)C)CC2)ccc1Nc1ncc(Cl)c(Nc2ccccc2P(C)(C)=O)n1`?
HEK293 viab: inconclusive; SNCA expr inhib: 8.5µM*; IP6K1 inhibitor: -4

How did O=C(Nc1cccc(F)c1)N1C[C@@H]2C[C@H](C1)c1ccc(-c3cccc(C(F)(F)F)c3)c(=O)n1C2 do in these assays?
KDM5B inh: 28µM*; HEK293 viab: 7%; SNCA expr inhib: 30%; IP6K1 inhibitor: 10

Results for O=C(Nc1cccc(C(F)(F)F)c1)c1nc2ccccc2nc1N1CCCCC1 ?
KDM5B inh: inactive

How did O=C(CCC[C@@H]1[C@H]2CCCN3CCC[C@@H](CN1Cc1ccccc1)[C@@H]23)NCCCn1cccn1 do in these assays?
KDM5B inh: 22µM*; HEK293 viab: 6%; SNCA expr inhib: -5%; IP6K1 inhibitor: -1

How did FC(F)(F)C1CN(c2ccc3cc(Cl)ccc3n2)CCO1 (configuration not stated) do in these assays?
KDM5B inh: 14µM*; HEK293 viab: 3%; SNCA expr inhib: 40%; IP6K1 inhibitor: -6

Results for C[S+](=O)([O-])c1ccc(-c2nccc3c(=O)cc(-c4cccnc4)oc23)cc1 ?
KDM5B inh: 35µM*; HEK293 viab: 7%[87.6 µM]; SNCA expr inhib: -5%[87.6 µM]; IP6K1 inhibitor: -23

Results for CCc1cccc(NC(=O)N2CCc3c(c4cc(F)ccc4n3C)C2)c1 ?
KDM5B inh: 25µM*; HEK293 viab: -2%; SNCA expr inhib: inconclusive; IP6K1 inhibitor: -5

How did CCc1ccc(OCC(=O)NC(c2ccccc2)c2cccs2)cc1 (configuration not stated) do in these assays?
KDM5B inh: inactive

How did COc1cc(OC)c(C(=O)N2CCCC[C@H](N(C)C)C2)cc1OC do in these assays?
KDM5B inh: inactive; HEK293 viab: -3%; SNCA expr inhib: 10%; IP6K1 inhibitor: -10
